Screens (PubChem)
HIF activator: HIF pathway transcriptional activation. activation, % at 7.5 µM (by protocol). U2OS HRE-luciferase reporter, luminescence; normalized: DMSO 0%, desferrioxamine 100%. 0.32% of 300,000 active;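 active = mean activation of at least 10% of the iron chelator positive control signal, with at least half of replicates also reaching 10%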
SUMO Mot1 rescue: SUMOylation pathway inhibition by Mot1-301 growth rescue | growth rescue, % at 18.8 µM | S. cerevisiae Mot1-301 growth rescue, ATP luminescence, 38.5C; percent above DMSO median, 100 means doubled | 1% of 320,000 active;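 active = every valid replicate shows activation above 250% relative to neutral control wells; inactive = the rest, any valid replicate at or below 250%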;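 also: OY570 slx delta 5 strain wells were the positive control but not used for scaling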
PfM18AAP inh: PfM18AAP enzyme inhibition. recombinant PfM18AAP, H-Glu-NHMec fluorogenic cleavage. inhibition, % at 7.35 µM. 1.2% of 290,000 active. AID 1822;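 active = inhibition above the campaign mean inhibition over all tested compounds plus 3 SD, cut at about 28% in these data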;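 also: 0% = plate median of test compound wells and 100% = 2 mM ZnCl2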
ALR H2O2 inh: inhibitors of human sulfhydryl oxidase ALR | P55789 | purified ALR, DTT oxidation, H2O2 HRP-luminol luminescence | inhibition, % (test concentration not listed) | 3.8% of 290,000 active | AID 485317;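 active = mean replicate inhibition above about 79%, with every replicate also reaching it, limit read from the data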
Target sequence (P55789 whole entry, looked up): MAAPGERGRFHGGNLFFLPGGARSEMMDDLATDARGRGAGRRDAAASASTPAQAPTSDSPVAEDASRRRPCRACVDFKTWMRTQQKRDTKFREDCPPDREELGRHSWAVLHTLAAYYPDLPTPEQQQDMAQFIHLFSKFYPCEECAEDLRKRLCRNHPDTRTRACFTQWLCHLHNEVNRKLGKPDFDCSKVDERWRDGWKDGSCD
The depositor's hits bear a star; . = not tested or not shown. Rows were chosen to be rich in hits. Some 5.3% of all compounds tested hit in one or more screens of this group.

SMILES	HIF activator	SUMO Mot1 rescue	PfM18AAP inh	ALR H2O2 inh
O=C(Nc1nc2ccccc2s1)C1CCN(S(=O)(=O)c2cc([N+](=O)[O-])ccc2Cl)CC1	0.7	-34.7	28.5*	.
O=C(c1ccccn1)N1CCCC(N2CCN(c3ccc(F)cc3)CC2)C1 (centres undefined)	0.1	6.9	-0.6	97.0*
O=C(CSc1ccc2c(c1)OCCO2)Nc1cccnc1	0.2	-11.0	-11.5	98.7*
Cc1cccc(Nc2nc(CC(=O)O)cs2)c1	2.1	23.7	-2.2	30.2
CCN(CC)c1ccc(CNc2nc3ccccc3n2CCN2CCCCC2)cc1	-0.5	44.7	3.5	98.5*
CCOC(=O)C1=C(C)N=c2s/c(=C\c3ccc(OCC(=O)O)cc3)c(=O)n2C1c1ccccc1 (centres undefined)	-1.1	185.7	7.4	98.3*
Cc1onc(-c2ccccc2)c1C(=O)NC(=S)NNC(=O)c1ccccc1O	-16.8	1.4	9.5	30.3
O=C(O)Cn1cc(/C=c2/sc3nc4ccccc4n3c2=O)c2ccccc21	2.0	1.5	10.6	98.7*
O=C(O)c1ccc(-c2nc(-c3ccccc3)cs2)cc1	1.1	-7.9	-7.8	95.5*
Nc1nnc(CC(=O)N/N=C/c2cccc([N+](=O)[O-])c2)s1	-0.2	1.2	20.4	32.5
Cc1ccc(-c2nnn(CC(=O)Nc3cccc4cccnc34)n2)o1	.	352.9*	6.7	-0.3
O=C1CCCC(O)=C1N=Nc1c(Cl)cc(C(F)(F)F)cc1Cl	-0.2	-4.9	28.3*	1.4
CN=c1scc(C)n1/N=C/c1ccc2c(c1)OCO2	0.2	-8.2	9.8	98.3*
COc1ccc(SCCc2ccncc2)cc1	0.5	45.6	-7.3	92.7*
COc1ccccc1N1CCN(C(=O)c2ccc(Br)o2)CC1	.	-7.8	.	.
CCCCn1nnnc1NCc1ccc(N(CC)CC)cc1	-0.3	-12.8	31.3*	99.0*
CN(C)S(=O)(=O)c1cccc(-c2cn3cccnc3n2)c1	0.1	-1.8	-0.3	98.6*
CCOC(=O)C1CCN(C(=O)COc2ccc(Br)cc2)CC1	-0.2	-9.3	-5.3	-35.8
O=C(NC1CCCCC1)N1CCN(c2ccc(Cl)cc2)CC1	0.5	45.3	-5.1	99.0*
COc1ccc(CCNS(=O)(=O)c2ccc(-n3cnnn3)cc2)cc1OC	0.2	9.6	-2.4	-4.8
C#Cc1ccc(CN2CCC(Oc3ccc(C(=O)NCc4ccccn4)cc3)CC2)cc1	0.1	125.2	-0.1	-2.2
CC1Oc2ccccc2C=C1/C=N/Nc1ccc(C(=O)O)cc1 (centres undefined)	-0.5	401.9*	-2.2	91.6*
NCCC(=O)N1c2ccccc2Sc2ccccc21	-1.0	-1.4	2.4	-2.7
CCc1ccc(NC(=O)NNC(=O)CCc2ccccc2)cc1	-0.7	-1.4	-1.4	-9.6
Cc1ccc(NC(=O)CN(c2cc(C)cc(C)c2)S(=O)(=O)c2c(C)noc2C)nc1	.	-15.9	-10.1	-86.5
SMILES	HIF activator	SUMO Mot1 rescue	PfM18AAP inh	ALR H2O2 inh
CN(Cc1ccccc1)C(=O)[C@@H]1CCCN1S(=O)(=O)c1ccc(Cl)cc1	-1.5	0.3	-0.8	.
CC(C)(C)c1ccc(S(=O)(=O)/N=C2\C=C(NS(=O)(=O)c3ccccc3)C(=O)c3ccccc32)cc1	-0.1	591.4	-3.2	31.5
Cn1nnnc1SCc1csc(Nc2ccccc2)n1	2.4	1.9	14.6	90.2*
NC(=O)C1CCN(Cc2nc3cc(Cl)ccc3c(=O)[nH]2)CC1	-0.9	11.3	3.9	-0.4
FC(F)(F)C1=CC(c2ccc(Br)cc2)=NCCN1	.	-9.1	10.5	100.0*
O=C(CN1c2ccccc2Sc2ccccc21)N/N=C/c1ccc(Cl)cc1	0.3	7.3	-1.2	-10.5
O=C(CSc1nnnn1C1CC1)N1CCN(c2ccc(O)cc2)CC1	.	-1.3	.	99.0*
CC(C)c1ccc(Oc2cccc(C(=O)/C(C#N)=C/N(C)C)c2)cc1	-3.0	-2.1	14.3	98.0*
COc1cccc(CN2C(=O)C3CCCN3c3ccc(S(=O)(=O)N4CCOCC4)cc32)c1 (centres undefined)	-0.4	5.7	0.9	-0.5
Cn1nccc1C(=O)NC(=S)Nc1cc(Cl)cc(Cl)c1	0.3	333.9*	9.6	3.7
COC(=O)CC1C(=O)NCCN1C(=O)c1ccccc1 (centres undefined)	-0.2	5.6	0.9	6.4
CCN(CCNC(=O)C1CCCN(Cc2nc(-c3ccc(OC)cc3)oc2C)C1)c1ccccc1 (centres undefined)	-0.6	41.4	2.5	96.5*
Cc1ccccc1NC(=O)CCNS(=O)(=O)c1ccc2c(c1)CCC(=O)N2	-0.5	0.2	-0.7	-3.5
O=C(C1CC1c1ccccc1)N1CCOCC1 (centres undefined)	-0.8	24.3	-1.3	98.4*
CCn1nc(C)cc1C(=O)Sc1cccc(Br)c1	0.7	-35.3	7.7	.
